# MITF inh – MITF inhibitors, primary screen, biochemical, AlphaScreen, human; Microphthalmia-associated transcription factor (Homo sapiens), O75030; AlphaScreen MITF homodimerization, bead proximity signal; inhibition, % at 2.6 µM; 650,000 tested, 0.91% active; AID 1259374, 2018; in the data active means inhibition above about 50%
# GPR151 ag – activators of human GPR151, primary screen, cell-based, PathHunter beta-arrestin, luminescence; 650,000 tested, 1% active; G-protein coupled receptor 151 (Homo sapiens), Q8TDV0; AID 1508602, 2020; activation, % at 11.2 µM; PathHunter beta-arrestin GPR151 cells; in the data active means activation above about 4.9%
# TEAD-YAP inh – TEAD-YAP interaction inhibition, primary screen, TEAD-YAP interaction inhibitor project, luminescence, HEK-TIYL cells; TEAD-Gal4/YAP UAS-luciferase luminescence; inhibition, % at 9.12 µM; 640,000 tested, 1.4% active; in the data active means inhibition above about 32%
# FBW7 act – FBW7 E3 ligase activators, primary screen, biochemical, AlphaScreen, human. F-box/WD repeat-containing protein 7 (Homo sapiens), Q969H0. AlphaScreen FBW7–phospho-cyclin E peptide binding, activator screen. normalized activity (activation), % at 26.1 µM. 650,000 tested, 0.13% active. AID 1259310, 2017; in the data active means normalized activity above about 1.9%;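 further: purified mutant Fbw7 with reduced substrate affinity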
# Target sequence (Q969H0 whole entry, looked up): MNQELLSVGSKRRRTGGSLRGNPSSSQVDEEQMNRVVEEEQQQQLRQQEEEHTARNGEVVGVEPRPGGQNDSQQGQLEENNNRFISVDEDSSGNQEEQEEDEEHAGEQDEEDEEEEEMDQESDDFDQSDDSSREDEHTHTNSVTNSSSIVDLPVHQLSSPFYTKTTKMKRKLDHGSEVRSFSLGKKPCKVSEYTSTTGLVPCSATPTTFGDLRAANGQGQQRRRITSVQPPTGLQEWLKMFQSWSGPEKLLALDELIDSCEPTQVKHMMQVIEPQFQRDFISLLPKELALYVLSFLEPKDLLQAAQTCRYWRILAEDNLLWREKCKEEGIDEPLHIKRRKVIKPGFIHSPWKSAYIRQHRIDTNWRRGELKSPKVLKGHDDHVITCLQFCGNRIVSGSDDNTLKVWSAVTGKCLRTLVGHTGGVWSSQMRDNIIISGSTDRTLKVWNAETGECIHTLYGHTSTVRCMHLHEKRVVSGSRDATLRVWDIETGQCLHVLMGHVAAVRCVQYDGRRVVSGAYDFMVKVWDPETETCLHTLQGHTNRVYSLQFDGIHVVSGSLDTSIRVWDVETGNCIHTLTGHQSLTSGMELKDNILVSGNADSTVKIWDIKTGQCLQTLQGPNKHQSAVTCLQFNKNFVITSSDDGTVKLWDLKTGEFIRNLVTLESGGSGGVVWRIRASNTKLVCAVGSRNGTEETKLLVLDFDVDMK
# MITF confirm – MITF inhibitors, retest of hits, confirmation, biochemical, AlphaScreen, triplicate; AlphaScreen MITF homodimerization, biotin/His-MITF beads; shares compounds with MITF inh; inhibition, % at 2.6 µM; 4,700 tested, 16% active;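 active means inhibition above a cutoff derived from the DMSO control wells, cut at about 28% in these data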;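 further: inhibitors lower the bead chemiluminescence by keeping MITF from dimerizing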
# AlphaScreen DR – AlphaScreen optical interference compounds, dose response, counter-screen, biochemical, HTS; shares compounds with MITF inh; 480 tested, 6% active; AlphaScreen optical interference counterscreen, cell-free; IC50, µM; AID 1259373, 2018; call rule not given here
# AS interf ctr – AlphaScreen optical interference compounds, counter-screen for MITF inhibitor project, biochemical, triplicate; AID 1259376, 2018; LysRS AlphaScreen counterscreen, signal interference; shares compounds with MITF inh; 4,700 tested, 7.6% active; inhibition, % at 2.6 µM;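 active means inhibition above a cutoff derived from the DMSO control wells, cut at about 30% in these data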
# Hits are given with their value; - = inactive; . = not tested or not shown. Rows were chosen to be rich in hits. Some 3.4% of all compounds tested hit in one or more screens of this group.
SMILES,MITF inh,GPR151 ag,TEAD-YAP inh,FBW7 act,MITF confirm,AS interf ctr,others
O=S(=O)(c1ccc(Br)cc1)n1c(SCc2cccc(F)c2)nc2ccccc21,110,-,-,-,-,-,
CCCN(C(=O)c1cn(CC)c(=O)c2cc(OC)c(OC)cc12)c1ccccc1C,-,-,-,-,.,.,
O=C(CSc1ccccc1)Nc1cccc(F)c1,-,-,-,-,.,.,
COC(=O)c1sc(NC(=O)CSc2ncccc2-c2nc3ccccc3[nH]2)nc1C,-,-,-,-,.,.,
Cc1nc(N)sc1N=Nc1ccc(S(=O)(=O)N2CCOCC2)cc1,-,-,-,-,.,.,
Cc1ccc(C(=O)O)cc1-c1ccc(/C=C2/SC(=O)NC2=O)o1,-,-,-,-,.,.,
CCOc1ccc2ccc(OCC)c(C=C3C(=O)NC(=O)NC3=O)c2c1,-,-,-,-,.,.,
Cc1ccc(-c2nnc(SCC(=O)Nc3ncc(C)s3)n2C)cc1,-,-,-,-,.,.,
CCOC(=O)c1ccc(NC(=S)NNC(=O)c2ccccn2)cc1,116,-,-,-,114,100,
Cc1ccccc1OCCOCCN1CCN(C)CC1,73,-,-,-,-,-,
CC(C)(C)n1nc2c(c1NC(=O)CCC1CCCC1)CS(=O)(=O)C2,-,-,.,.,.,.,
COc1ccc(Nc2nc(-c3cccs3)cs2)c(OC)c1,71,-,-,-,-,-,
COc1ccc(-c2cc(-c3cc(OC)ccc3O)[nH]n2)cc1,-,-,-,-,.,.,
C=CCOC(=O)/C(C#N)=C/c1ccc(OCC(=O)O)cc1,-,-,-,-,.,.,
FC(F)(F)c1ccc(Cn2cnc3c(Nc4ccc(N5CCOCC5)cc4)nc(N4CCOCC4)nc32)cc1,-,-,-,-,.,.,
COc1cc(CN2CCN(Cc3ccccc3C)CC2)cc(OC)c1,80,-,-,-,-,-,
CCOc1ccc(OCC(=O)Nc2ccccc2CC)cc1,-,-,-,-,.,.,
Cc1ccc2c(c1)nnn2C1CCN(C(=O)c2ccc(Br)cc2)CC1,-,-,-,-,.,.,
COc1cc(C2C(C(=O)OC(C)C)=C(C)NC3=C2C(=O)CC(c2ccccc2)C3)ccc1OCc1ccccc1 (centres undefined),64,-,-,-,-,-,
CN1CCC(NCc2ccc(F)cc2)CC1,57,-,-,-,-,-,
COc1cc(CNCCO)cc(Br)c1OCc1ccccc1,-,-,-,-,.,.,
O=C1N[C@H](CO)C(=O)N2CCN(C(=O)NCc3ccccc3)C[C@H]12,81.5,-,-,-,75.3,-,AlphaScreen DR=-
CCCC(O)(CN1CCOCC1)c1ccc(OCC)cc1 (centres undefined),-,-,-,-,.,.,
CCOc1ccc(C(=S)N2CCCC2)cc1,-,-,-,-,.,.,
COC(=O)c1cc(CNCC(c2ccco2)N2CCCCC2)oc1C (centres undefined),76,-,-,-,-,-,
SMILES,MITF inh,GPR151 ag,TEAD-YAP inh,FBW7 act,MITF confirm,AS interf ctr,others
COc1ccc(S(=O)(=O)N2CCN(Cc3cc(OC)c(OC)c(OC)c3)CC2)cc1,55.9,-,-,-,-,-,
O=C(c1cccc(F)c1)N1CCN(Cc2ccccc2Br)CC1,57,-,-,-,-,-,
COc1cc(NC(=O)c2ccc3nc(Nc4ccc(-n5ccnc5)cc4)sc3c2)cc(OC)c1OC,57.4,-,-,-,-,-,
CC(CC(=O)Nc1ccccc1)NC1CCN(Cc2ccccc2)CC1 (centres undefined),66,-,-,-,-,-,
CCN(CC)CC(=O)Nc1ccc(OC)cc1,52,-,-,-,28,-,AlphaScreen DR=-
COc1ccc(CN2CCN(Cc3cc(OC)c(OC)cc3[N+](=O)[O-])CC2)cc1OC,67.5,-,-,-,-,-,
O=[N+]([O-])c1ccccc1S(=O)(=O)N1CCN(Cc2cccs2)CC1,55,-,-,-,-,-,
COc1cc(CN2CCN(Cc3cccc(Br)c3)CC2)cc2c1OCO2,65,-,-,-,-,-,
NC(=O)n1c(CCC(=O)O)nc2sc3c(c2c1=O)CCC3,78,-,-,-,73,-,AlphaScreen DR=-
COc1ccccc1Oc1ccc(C(N)=O)cc1[N+](=O)[O-],-,-,-,-,.,.,
CCOc1ccccc1CN(C)CCc1ccccn1,89,-,-,-,-,-,
CCCc1nnc(SCC(=O)Nc2cc(C)on2)n1CC,74,-,-,-,-,-,
Cc1ccc(C(=O)N/N=C/c2cccc3cccnc23)cc1,-,-,-,-,.,.,
COc1ccc2c(c1)CCC1=C2Nc2nnnn2C1c1ccc(N2CCOCC2)cc1 (centres undefined),-,-,-,-,.,.,
O=C(Nc1ccccc1NC(=O)c1ccccn1)Nc1c(F)cccc1F,-,-,-,-,.,.,
CCOC(=O)CCCCC(=O)c1c(C)n(C(=O)c2ccc(N3C(=O)CCC3=O)cc2)c(=O)n1C(=O)c1ccc(N2C(=O)CCC2=O)cc1,107,-,-,-,107,88,
c1ccc(CCCN2CCN(Cc3ccncc3)CC2)cc1,69,-,-,-,-,-,
Cn1c(=O)oc2cc(S(=O)(=O)N3CCn4c3nc3ccccc34)ccc21,-,-,-,-,.,.,
CN(C)c1ccc(/C=N/NC(=O)c2ccn(C)n2)cc1,-,-,-,-,.,.,
Cc1cccc(NC(=O)C2CC(=O)N(Cc3ccccc3)C(=Nc3cccc(C(F)(F)F)c3)S2)c1 (centres undefined),-,-,-,-,.,.,
COc1ccc(C(=O)N(Cc2nc(-c3ccc(C)cc3)no2)C(C)C)cc1[N+](=O)[O-],55,-,-,-,-,-,
COCCCNCCCCOc1c(Cl)cc(C)cc1Br,58,-,-,-,-,-,
Cc1cc2ncn(S(=O)(=O)c3ccc(S(N)(=O)=O)cc3)c2cc1C,-,-,-,-,.,.,
c1ccc(Oc2ccc(-c3[nH]c(-c4cccc5ccccc45)nc3-c3ccccc3)cc2)cc1,-,-,-,-,.,.,
O=C1N[C@H](Cc2ccc(O)cc2)C(=O)N2CCN(C(=O)NCc3ccccc3)C[C@H]12,74.7,-,-,-,72.0,-,AlphaScreen DR=-
COc1ccc2cc(S(=O)(=O)NCc3ccccc3)ccc2c1,-,-,-,-,.,.,

# From PubChem BioAssay
